# Among all 330,000 compounds or so, about 1,700 (0.52%) were called active.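 Rule for the calls: active = GFP response versus DMSO above a set limit, roughly screen mean plus 3 SD (cut at about 180% in these data); inconclusive = fewer than 70 cells counted for a yeast strain; inactive = the rest.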 This excerpt belongs to a sample that is enriched for actives.
# Assay: TOR pathway GLN3 branch reporter MEP2-GFP changes – S. cerevisiae, multiplex flow cytometry, MLPCN library, primary screen (AID 2016);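 note: median GFP fluorescence of the barcode-gated MEP2-GFP cells per well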
# Settings: S. cerevisiae MEP2-GFP strain, 3 h, at 10 µM, active compounds read high, 100% = DMSO control level
row,SMILES,GFP response vs DMSO
1,CCCN(CCC)CC(O)COc1ccccc1C(=O)Nc1ccccc1 (stereo unspecified),107% (inactive)
2,CCOc1ccc(NS(=O)(=O)c2ccc(C(=O)NCC(c3ccccc3OC)N3CCCC3)cc2)cc1 (stereo unspecified),102% (inactive)
3,Cc1nc2ccccc2c(=O)n1NC(=O)c1ccccc1,99.1% (inactive)
4,O=C(CSc1nnc(-c2ccncc2)n1-c1ccc(Cl)cc1)Nc1ccc(C(=O)O)cc1,101% (inactive)
5,OCc1nc(CO)n(Cc2ccccc2)n1,276% [may fluoresce violet] (active)
6,Brc1ccc(C2CC(c3ccccc3)=Nc3ccccc3N2)cc1 (stereo unspecified),101% (inactive)
7,COc1ccccc1CN1CCCC(N2CCN(c3ccc(F)cc3)CC2)C1 (stereo unspecified),485% [may fluoresce violet] (active)
8,CC(C)(C)OC(=O)c1c(N)n(CCCN2CCCC2=O)c2nc3ccccc3nc12,107% (inactive)
9,CN(Cc1ccc(F)cc1)C(=O)CN1C(=O)c2ccccc2S1(=O)=O,95% (inactive)
10,O=C(COC(=O)c1ccc(O)cc1O)c1ccc2c(c1)OCCO2,110% (inactive)
11,Cc1c(NC(=O)c2c([N+](=O)[O-])cnn2C)c(=O)n(-c2ccccc2)n1C,284% [may fluoresce violet] (active)
12,CC(=O)Nc1ccc(Nc2cc(C)nc(Nc3ccc(NC(C)=O)cc3)n2)cc1,92% (inactive)
13,O=C(CSc1ncccn1)NCCc1ccccc1,96.5% (inactive)
14,CCc1ccccc1NC(=O)CSc1nnc(CCNC(=O)OC(C)(C)C)o1,114% (inactive)
15,COc1cccc(NC(=O)C(Sc2nnnn2C)c2ccccc2)c1 (stereo unspecified),100% (inactive)
16,Cn1c2ccccc2c2c(C(=O)N3CCN(c4ccc(F)cc4)CC3)cn(C3CCCC3)c(=O)c21,116% (inactive)
17,Cn1sc(=O)c2cc(S(=O)(=O)NC3CC3)ccc21,626% [may fluoresce violet] (active)
18,O=C(CNC(=O)[C@@H]1Cc2ccccc2CN1)NC1CCCCC1,99.4% (inactive)
19,COC(=O)/C(=C\Nc1ccccc1)NC(=O)c1ccc(Cl)cc1Cl,91.1% (inactive)
20,Cc1cc(=O)oc2cc(NC(=O)C(C)Oc3ccccc3)ccc12 (stereo unspecified),99.1% (inactive)
21,Cc1cc(C)c(S(=O)(=O)NCCCN2CCOCC2)cc1Br,103% (inactive)
22,O=C(NCc1ccncc1)C1CCN(C(=O)c2cccc(Cl)c2)CC1,465% [may fluoresce violet] (active)
23,COc1ccc(S(=O)(=O)N(C)CC(=O)NCCCN2CCOCC2)cc1Cl,95.1% (inactive)

row,SMILES,GFP response vs DMSO
1,O=C(c1cccs1)N(Cc1cc2ccccc2[nH]c1=O)CC1CCCO1 (stereo unspecified),103% (inactive)
2,CC(=O)NCC(=O)N1CCC(n2nccc2NC(=O)CCCc2ccccc2)CC1,95.6% (inactive)
3,Cc1cc2cc3c(cc2nc1SCC(=O)Nc1c(C)cccc1C)CCC3,94.7% (inactive)
4,O=C(O)c1cccc2c1C(=O)N(C1CCCC1)C2,97.4% (inactive)
5,CCc1ccc(OCC2c3cc(OC)c(OC)cc3CCN2C(C)=O)cc1 (stereo unspecified),269% [may fluoresce violet] (active)
6,COc1ccc(S(=O)(=O)NCC(c2ccco2)N2CCOCC2)cc1 (stereo unspecified),97.3% (inactive)
7,CCOC(=O)C(CC)Sc1ncnc2c1nnn2-c1ccc(F)cc1 (stereo unspecified),191% (active)
8,COc1ccc(-c2sc3ccc(OC)cc3c2C#Cc2ccccn2)cc1,87.4% (inactive)
9,CC(C)CNC(=S)NC(=O)c1ccc(Cl)cc1,100% (inactive)
10,O=C(Nc1ccc(N2CCOCC2)c(Cl)c1)c1ccc(S(=O)(=O)N2CCOCC2)cc1,95.7% (inactive)
11,CCOc1ccc(CN(Cc2ccco2)C(c2cccs2)c2nnnn2C(C)(C)C)cc1 (stereo unspecified),98.9% (inactive)
12,COc1ccc(C)cc1NC(=O)CN1c2cccc3cccc(c23)S1(=O)=O,101% (inactive)
13,CCCC(=O)N(CCc1ccccc1)Cc1nc2ccccc2c(=O)[nH]1,85.6% (inactive)
14,O=C1c2ccccc2NC(c2ccc(-c3cccc(Cl)c3)o2)N1O (stereo unspecified),103% (inactive)
15,O=C(NCC(F)(F)F)Nc1nnc(C(F)(F)F)s1,90.6% (inactive)
16,CCOc1cc(N2CCOCC2)c(OCC)cc1NC(=O)COc1cccc(Cl)c1,107% (inactive)
17,CCCN1C(=O)C(NC(C)=O)c2cc(OC)ccc21 (stereo unspecified),107% (inactive)
18,CSc1ccc(C#N)cc1NC(=O)c1cccc(Cl)c1,102% (inactive)
19,CCOC(=O)c1cnc(SCC(=O)NCc2ccco2)nc1N,222% (active)
20,C/C(=N\NC(=O)c1cccnc1)c1ccc(-c2ccccc2)cc1,189% [may fluoresce violet] (active)
21,O=C(Nc1ccc(F)cc1)C1CCCN(S(=O)(=O)c2ccc(-n3cnnn3)cc2)C1 (stereo unspecified),106% (inactive)
22,O=C(NCc1ccco1)C1CCCN(S(=O)(=O)c2cccc3nonc23)C1 (stereo unspecified),97.8% (inactive)
23,O=C(CC(n1cncn1)C(Cl)(Cl)Cl)c1ccc([N+](=O)[O-])cc1 (stereo unspecified),91.9% (inactive)

# — PubChem BioAssay AID2016 (NMMLSC, 2009)
